# Compounds with a hit are over-represented: about 3.5% of the library has one in this group of screens.
# FBW7 act: human FBW7 E3 ligase activation, primary screen; AlphaScreen FBW7–phospho-cyclin E peptide binding, activator screen; Q969H0; 650,000 tested, 0.13% active; normalized activity (activation), % at 26.1 µM; in the data active = normalized activity above about 1.9%;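 note: purified mutant Fbw7 with reduced substrate affinity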
# GPR151 activ: human GPR151 activation; Q8TDV0; PathHunter beta-arrestin GPR151 cells, luminescence; AID 1508602; activation, % at 11.2 µM; 650,000 tested, 1% active; in the data active = activation above about 4.9%;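 note: 0% = median of compound wells and 100% = cells with positive control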
# MITF inh: human MITF inhibition, primary screen. AlphaScreen MITF homodimerization, bead proximity signal. inhibition, % at 2.6 µM. 650,000 tested, 0.91% active. AID 1259374; in the data active = inhibition above about 50%;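 note: 0% = vehicle wells with protein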
# TEAD-YAP block: TEAD-YAP interaction inhibition; 640,000 tested, 1.4% active; HEK-TIYL cells, TEAD-Gal4/YAP UAS-luciferase luminescence; AID 1259422; inhibition, % at 9.12 µM; in the data active = inhibition above about 32%;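 note: 0% = median of test compound wells and 100% = reference inhibitor wells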
# GPR151 conf act: human GPR151 activation, confirmation screen | shares compounds with GPR151 activ | GPR151 PathHunter beta-arrestin cells, luminescence, 90 min; % of EA-reagent control over plate median | activation, % at 11.2 µM | 6,700 tested, under 10 active | AID 1508609;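 active = mean percent activation across replicates above the confirmation screen cutoff of 4.91%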
# GPR119 ag: counter-screen for GPR151 activators: effect on human GPR119; shares compounds with GPR151 activ; GPR119 PathHunter beta-arrestin cells, luminescence, 90 min; 0 = compound-well median, 100 = enzyme-acceptor control; activation, % at 11.2 µM; 6,700 tested, 0.3% active;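 active = mean percent activation in the counterscreen above 29.09%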;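 note: counterscreen on off-target GPR119 to flag nonselective hits from the GPR151 activator screen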
# Target sequence (Q8TDV5 whole entry, looked up): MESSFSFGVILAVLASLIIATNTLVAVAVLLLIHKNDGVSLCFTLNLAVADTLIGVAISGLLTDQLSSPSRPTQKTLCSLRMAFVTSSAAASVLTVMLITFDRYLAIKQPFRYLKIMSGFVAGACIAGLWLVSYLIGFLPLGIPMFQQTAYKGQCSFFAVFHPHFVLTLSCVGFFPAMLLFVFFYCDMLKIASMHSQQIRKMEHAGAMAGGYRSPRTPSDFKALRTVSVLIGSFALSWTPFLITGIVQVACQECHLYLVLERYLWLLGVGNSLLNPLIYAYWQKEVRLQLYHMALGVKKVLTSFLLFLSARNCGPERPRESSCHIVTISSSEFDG
# * marks the source's active call; other numbers are inactive results; nt = no result shown; ! = not active in a repeat.
SMILES,FBW7 act,GPR151 activ,MITF inh,TEAD-YAP block,GPR151 conf act,GPR119 ag
O=C(NNC(=O)c1cccc2ccccc12)c1ccccc1Br,1,1,15,-15,nt,nt
COc1ccc2nc(N3CCCC3)sc2c1,0,-6,12,2,nt,nt
O=C(NCC1CCCCC1)C1CCCN1C(=O)NC1CCCCC1 (configuration not stated),0,0,4,3,nt,nt
CC(O)CCC(=O)N/N=C/c1cc([N+](=O)[O-])ccc1O (configuration not stated),-2,10*,7,3,0,0
CC(C)c1ccc(NC(=O)C2C3C=CC4(O3)C2C(=O)N(CCCN2CCOCC2)C4C(=O)NC2CCCCC2)cc1 (configuration not stated),0,5.5*,-8,4,1,12
c1nc(NCc2ccc(CN3CCOCC3)cc2)c2c3c(sc2n1)CCC3,0,6.3*,-1,33*,1,-6
O=C(NCCCN1CCN(c2ccc(Cl)cc2)CC1)Nc1ccccc1,0,6.6*,4,-7,0,8
CN(C)c1ccc(/C=C/c2ccc([N+](=O)[O-])cc2)cc1,0,0,11,-6,nt,nt
CCc1ccccc1-n1c(C)c(C)n2c3c(=O)n(CC)c(=O)n(C)c3nc12,0,5.1*,4,8,1,3
O=C1c2ccccc2C(=O)c2c(O)ccc(O)c21,0,18*,5,1,0,2
OCCC1CCCCN1c1ccnc2c(-c3cccc4ccccc34)cnn12 (configuration not stated),0,-1,-33,-29,nt,nt
O=C(N/N=C1/CCSC1)c1cnn(-c2ccccc2)c1C(F)(F)F,0,0,8,3,nt,nt
NCC(=O)NCC(=O)OCc1ccccc1,0,7.5*,-3,6,1,7
COc1ccc(Cl)cc1NC(=O)CSc1nc2ccccc2n1S(=O)(=O)c1cc([N+](=O)[O-])ccc1C,0,1,-18,6,nt,nt
CCOC(=O)c1ccc(NC(=O)COc2ccc(Br)cc2C)cc1,0,0,12,4,nt,nt
CS(=O)(=O)N(CC(=O)Nc1cccc(F)c1)Cc1ccccc1,0,6.3*,12,23,0,-1
CC1=C(C(=O)OCC2CCCO2)C(c2ccc(Cl)c(Cl)c2)C2=C(CCCC2=O)N1 (configuration not stated),0,0,-22,19,nt,nt
CC(C)NCC(O)COc1cccc2ccccc12 (configuration not stated),0,5.5*!,4,8,-1,-10
COc1ccc2[nH]c(C)c(Br)c(=O)c2c1,0,6.4*,-3,6,0,5
CCOc1ccc(-n2c(CNC(=O)c3ccco3)nnc2SCC(=O)Nc2nc3ccccc3s2)cc1,0,1,-11,-14,nt,nt
COc1cccc(OC/C(O)=C(\C#N)c2nc3ccccc3[nH]2)c1,0,5.2*,0,-1,0,1
Cc1ccc(OCC(=O)Nc2cccc(NC(=O)c3cccs3)c2)cc1,0,0,-2,-14,nt,nt
c1ccc(Nc2ccnc(Nc3ccc(N4CCOCC4)cc3)n2)cc1,0,0,7,1,nt,nt
Cc1nccn1-c1ccc(NC(=O)C2CCCN(Cc3nc4ccc(F)cc4[nH]3)C2)cc1 (configuration not stated),0,0,12,-3,nt,nt
COC(=O)c1ccc(C)c(NS(=O)(=O)c2ccc(C)c([N+](=O)[O-])c2)c1,0,0,10,11,nt,nt
SMILES,FBW7 act,GPR151 activ,MITF inh,TEAD-YAP block,GPR151 conf act,GPR119 ag
CCOC(=O)CSc1nnc2c3c(C)c(C)sc3ncn12,0,5.8*,0,-5,0,2
COCCC(=O)Nc1ccc2c(c1)CN(C(=O)c1ccc(CSC)o1)CC2,0,9.4*,17,-14,0,2
CCOC(=O)N1CCC(Nc2c(NC(C)CC)c(=O)c2=O)CC1 (configuration not stated),0,8.8*,-20,-3,0,10
CCC(=O)Nc1cccc(NC(=S)NC(=O)c2ccccc2OC)c1,0,8.8*,12,-50,0,-9
COc1ccc(/C(=N/O)C(C)(C)NO)cc1,0,5.1*,-2,7,-1,-2
N#Cc1ccccc1Nc1cc(NC(=O)Cc2ccc(F)cc2)ncc1C(F)(F)F,0,0,17,20,nt,nt
CN(CC(=O)Nc1ccc(C(N)=O)cc1)CC(=O)Nc1ccccc1Cl,0,1,-11,-5,nt,nt
CC1=C(C(=O)Nc2ccccc2)C(c2ccc(OCc3ccccc3)cc2)NC(=O)N1 (configuration not stated),0,0,1,2,nt,nt
CCOc1ccc2[nH]c(=O)c(CN(CCOC)C(=O)Nc3ccccc3F)cc2c1,0,-1,3,1,nt,nt
CN1CCN(c2ccccc2NC(=O)Cc2ccc(Cl)cc2)CC1,0,6.1*,0,-9,0,2
Cc1cccc(Nc2ccc(NCCNC(=O)c3ccccc3C)nn2)n1,0,0,-7,-1,nt,nt
CCCCCOC(=O)C1=C(C)NC(=O)NC1c1ccc(OC)c(OC)c1 (configuration not stated),1,0,11,6,nt,nt
N#Cc1c(-c2ccccc2)cc(-c2ccccc2)nc1SCc1ccc(Cl)cc1,0,5.5*,-1,2,1,-6
CCOC(=O)/C(=N/OC)C1=NC(C)(C)Cc2ccccc21,0,0,-12,7,nt,nt
Cn1c(=O)n(Cc2c(F)cccc2Cl)c(=O)c2c1nc1n2CCCN1Cc1ccco1,0,1,2,-14,nt,nt
COc1ccc(Cl)cc1C(=O)n1nc(C)cc1C,0,9.6*,27,-5,0,0
NS(=O)(=O)c1ccc(NC(=O)CSc2nc3cc(Cl)ccc3s2)cc1,0,6.1*,2,-5,0,20
COC(=O)c1ccc(OCC(O)CN2CCN(c3ccccc3OC)CC2)cc1 (configuration not stated),0,11*,-8,20,0,2
c1ccc(CN2CCC(N3CCN(C4CCN(Cc5ccccc5)CC4)CC3)CC2)cc1,0,0,21,16,nt,nt
Cc1cc2nnc(SCC(=O)N3CCC(C)CC3)n2c(N)n1,0,4.9*,3,-7,1,-1
CCCCNC(=O)Cc1cn(C)c2ccccc12,0,5.1*,3,-26,1,7

# Screening results (PubChem)
